# Measured values from paper PMC11062922 (Nature Chemical Biology, 2023).
# How the values were obtained:
# Set-up in all cases: species or system human, MV4-11 + K-562 + COLO205 + SK-N-BE2 + OVCAR-8
# [1] = tested on: PHKG2; details: read-out: apparent Kd; compound concentrations: 100 nM and 1000 nM (sheet 'Samples'), CATDS: 8.5402919050668602E-3; n = 1
# [2] = tested on: PRKACA; details: read-out: apparent Kd; compound concentrations: 100 nM and 1000 nM (sheet 'Samples'), CATDS: 7.7130843989671599E-3; n = 1
# [3] = tested on: RAF1; details: read-out: apparent Kd; compound concentrations: 100 nM and 1000 nM (sheet 'Samples'), CATDS: 0.155550656381887; n = 1
# [4] = tested on: TESK2; details: read-out: apparent Kd; compound concentrations:100 nM and 1000 nM (sheet 'Samples'); n = 1
# [5] = tested on: MAP3K5; details: read-out: apparent Kd; compound concentrations: 100 nM and 1000 nM (sheet 'Samples'), CATDS: 5.5720140806326597E-2; n = 1
# [6] = tested on: RPS6KB1; details: read-out: apparent Kd; compound concentrations: 100 nM and 1000 nM (sheet 'Samples'), CATDS: 7.08215510279748E-2; n = 1
# [7] = tested on: NEK1; details: read-out: apparent Kd; compound concentrations: 100 nM and 1000 nM (sheet 'Samples'), CATDS: 0.147931725525974; n = 1
# [8] = tested on: CLK3; details: read-out: apparent Kd; compound concentrations: 100 nM and 1000 nM (sheet 'Samples'), CATDS: 1.8485003347971998E-2; n = 1
# [9] = tested on: NTRK1; details: read-out: apparent Kd; compound concentrations: 100 nM and 1000 nM (sheet 'Samples'), CATDS: 1.31353956305182E-2; n = 1
# [10] = tested on: RPS6KA1; details: read-out: apparent Kd; compound concentrations: 100 nM and 1000 nM (sheet 'Samples'), CATDS: 1.0541415060752299E-2; n = 1
# [11] = tested on: FES; details: read-out: apparent Kd; compound concentrations: 100 nM and 1000 nM (sheet 'Samples'), CATDS: 3.8230279183827799E-2; n = 1
# [12] = tested on: MAP2K3; details: read-out: apparent Kd; compound concentrations:100 nM and 1000 nM (sheet 'Samples'); n = 1
# [13] = tested on: PIK3CB; details: read-out: apparent Kd; compound concentrations:100 nM and 1000 nM (sheet 'Samples'); n = 1
# [14] = tested on: SLC25A5; details: read-out: apparent Kd; compound concentrations:100 nM and 1000 nM (sheet 'Samples'); n = 1
# [15] = tested on: PI4KB; details: read-out: apparent Kd; compound concentrations: 100 nM and 1000 nM (sheet 'Samples'), CATDS: 0.18067625739165599; n = 1
# [16] = tested on: NEK9; details: read-out: apparent Kd; compound concentrations: 100 nM and 1000 nM (sheet 'Samples'), CATDS: 2.1458730065113701E-2; n = 1
# [17] = tested on: MAPK3; details: read-out: apparent Kd; compound concentrations:100 nM and 1000 nM (sheet 'Samples'); n = 1
# [18] = tested on: PIK3C2B; details: read-out: apparent Kd; compound concentrations: 100 nM and 1000 nM (sheet 'Samples'), CATDS: 3.01337612448444E-2; n = 1
# [19] = tested on: HMOX2; details: read-out: apparent Kd; compound concentrations:100 nM and 1000 nM (sheet 'Samples'); n = 1
# [20] = tested on: SMC4; details: read-out: apparent Kd; compound concentrations: 100 nM and 1000 nM (sheet 'Samples'), CATDS: 0.290936381936651; n = 1
smiles,measurement,setting,value
O=C1N=C(NCc2cccs2)SC1Cc1ccc2ncccc2c1 (centres unmarked) [RO4629078-000],potency estimated from few doses,[1],1.04 µM
same,potency estimated from few doses,[2],1.47 µM
CCc1nc(-c2cccc(N(C)S(=O)(=O)c3ccccc3)c2)c(-c2ccnc(Nc3ccc(N4CCN(C(C)=O)CC4)nc3)n2)s1 [GSK1645895A],potency estimated from few doses,[3],1.42 µM
CCn1cc(-c2ccnc3[nH]c(-c4cccc(CN(C)C)c4)cc23)c(-c2ccc(NC(=O)N(C)C)cc2)n1 [GSK1070916],potency estimated from few doses,[4],1.31 µM
CNC1=NC(=O)/C(=C/c2ccc3ncccc3c2)S1 [RO4595949-000],potency estimated from few doses,[5],1.24 µM
O=C1N=C(NCCc2ccccc2F)S/C1=C\c1ccc2ncccc2c1 [RO4498483-000],potency estimated from few doses,[6],1.72 µM
COc1cc(Nc2nccc(N3CCC(NC(=O)c4cccc(C#N)c4)C3)n2)cc(OC)c1OC (centres unmarked) [GSK1379751A],potency estimated from few doses,[7],1.86 µM
CNC(=O)c1ccccc1Nc1nc(Nc2cccc(CS(C)(=O)=O)c2)ncc1C.O=CO [GSK1520489A],potency estimated from few doses,[8],0.167 µM
same,potency estimated from few doses,[9],0.438 µM
same,potency estimated from few doses,[10],1.01 µM
CN1CCN(Cc2ccc(NC(=O)Nc3ccc(N(C)c4ccnc(Nc5ccc(CS(C)(=O)=O)cc5)n4)cc3)cc2)CC1.Cl [GW827654A],potency estimated from few doses,[11],1.23 µM
Nc1nc(N)c2nc(-c3ccccc3)[nH]c2n1 [SKF-12778],potency estimated from few doses,[12],2.02 µM
same,potency estimated from few doses,[13],0.79 µM
same,potency estimated from few doses,[14],1.96 µM
CS(=O)(=O)c1ccc(-c2cnc(N)c(C(=O)Nc3ccccc3)n2)cc1 [VE-821],potency estimated from few doses,[15],0.812 µM
CC(C)c1nc(-c2cccc(NS(=O)(=O)c3c(F)cccc3F)c2F)c(-c2ccnc(Nc3ccc(N4CCOCC4)nc3)n2)s1 [GSK2008607A],potency estimated from few doses,[16],1.1 µM
N#Cc1cccc(Nc2nccc(-c3cnn4ncccc34)n2)c1 [GW778894X],potency estimated from few doses,[17],0.975 µM
O=S(=O)(CCOCc1ccc(-c2ccc3ncnc(Nc4ccc(OCc5cccc(F)c5)c(Cl)c4)c3c2)o1)c1ccccc1 [GW615311X],potency estimated from few doses,[18],1.16 µM
Nc1c(C(=O)c2ccccc2)cnn1-c1ccc(F)cc1 [RO1151246-000],potency estimated from few doses,[19],2.21 µM
O=C1NC(=O)C(c2cccc(Cl)c2)=C1Nc1ccc(O)c(Cl)c1 [SB-409514],potency estimated from few doses,[20],1.76 µM
